From PubChem BioAssay AID2284075 (EPA ToxCast)
The source made the active and inactive calls. How the source made its calls: active means hit-call score of the fitted dose curve at least 0.9, where 1 is the maximum; inactive means score below 0.9.

These compounds were tested against human Aurora-A (AURKA) Other Protein Kinase, AURKA (gene 6790) (UniProt O14965) (assay: ERF_FR_ENZ_hAURKA: Eurofins (ERF) Enzymatic Radiometric [10 uM ATP] KinaseProfiler LeadHunter Assay for human Aurora-A (AURKA) Other Protein Kinase).
human Aurora-A (AURKA) Other Protein Kinase, AURKA (gene 6790), sequence (O14965 whole entry, looked up): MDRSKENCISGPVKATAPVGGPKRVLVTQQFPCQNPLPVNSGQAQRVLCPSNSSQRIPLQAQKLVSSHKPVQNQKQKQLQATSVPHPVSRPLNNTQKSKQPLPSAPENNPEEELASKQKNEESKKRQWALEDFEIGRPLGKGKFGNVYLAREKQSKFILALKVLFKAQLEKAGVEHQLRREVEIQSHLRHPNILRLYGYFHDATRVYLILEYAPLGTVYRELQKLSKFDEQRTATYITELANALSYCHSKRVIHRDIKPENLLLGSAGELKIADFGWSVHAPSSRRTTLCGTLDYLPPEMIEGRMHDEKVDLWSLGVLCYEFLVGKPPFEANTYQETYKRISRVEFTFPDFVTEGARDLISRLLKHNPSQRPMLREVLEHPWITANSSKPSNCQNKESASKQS
Protocol: ERF_FR_ENZ_hAURKA is a biochemical, single-readout assay that uses extracted gene-proteins in a cell-free assay. Measurements were taken 0.25 hour after chemical dosing in a 96-well plate. See Aurora-A Human Other Protein Kinase Enzymatic LANCE Assay [Km ATP], Cerep.ERF_FR_ENZ_hAURKA is an assay component calculated from the ERF_FR_ENZ_hAURKA assay. It is designed to measure enzyme activity using a type of enzyme reporter as detected by fluorescence intensity with LANCE technology.Data from the assay component ERF_FR_ENZ_hAURKA was analyzed at the assay endpoint, ERF_FR_ENZ_hAURKA, in the positive analysis fitting direction relative to DMSO as the negative control and baseline of activity. Using a type of enzyme reporter, loss-of-signal activity can be used to understand changes in enzymatic activity as they relate to gene AURKA. To generalize the intended target to other relatable targets, this assay endpoint is annotated to the kinase intended target family, where the subfamily is serine/threonine kinase.
Aurora-A (h) is incubated with 8 mM MOPS pH 7.0, 0.2 mM EDTA, 200 uM LRRASLG (Kemptide), 10 mM MgAcetate and [gamma-33P]-ATP (specific activity and concentration as required). The reaction is initiated by the addition of the Mg/ATP mix. After incubation for 40 minutes at room temperature, the reaction is stopped by the addition of phosphoric acid to a concentration of 0.5%. […]
In the case of `O=C(/C=C/c1ccc(O)cc1)CC(=O)/C=C/c1ccc(O)cc1`, the outcome is reported as “inactive”.
